# Potency and affinity values are given separately.
# Experiment: inhibitors of CD8+ T cell–vesicle binding, dose response, mouse 2C CD8+ T cells, flow cytometry (AID 485284);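 note: drosophila derived vesicles carrying Ld MHC with QL9 peptide plus B7-1 and ICAM-1; vesicle binding seen as anti-B7-1 PE fluorescence on CD8 gated cells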
# Settings: 2C mouse CD8+ T cell-exosome binding; at 45 µM (top of the series)
row,SMILES,"binding remaining, % of control [%]"
1,COc1cccc(NC(=O)Nc2ccc3nc(C)c(C)nc3c2)c1,129
2,Cc1cc(C)n(C(=O)c2sc3cc(F)ccc3c2Cl)n1,160
3,CC(C)(C)OC(=O)NCc1ccc(CNC(=O)c2nc[nH]c2C(=O)NCc2ccccc2)cc1,109
4,O=C(N/N=C/c1cccc(OCc2ccccc2)c1)c1ccc(Br)cc1,63.5
5,CCSc1nnc(NC(=O)c2ccc(F)c(S(=O)(=O)N3CCOCC3)c2)s1,127
6,Cc1ccccc1C(=O)NCC(=O)N1CCN(C/C=C/c2ccccc2)CC1,42.6
7,O=C(NCCC1=CCCCC1)C(=O)NCC(c1ccco1)N1CCN(c2ccccc2F)CC1 (stereo not drawn),136
8,CC1CCN(S(=O)(=O)Cc2ccccc2Cl)CC1,118
9,CN1CCN(S(=O)(=O)c2cccc(C(=O)Nc3cc(C(F)(F)F)ccc3N3CCCCC3)c2)CC1,51.4
10,Cc1ccsc1C(=O)OCC(=O)N1CCN(c2ccccc2)CC1,129
11,COc1ccc(CN2C(=O)C(C)Nc3ncnc(N4CCN(c5ccccn5)CC4)c32)cc1 (stereo not drawn),22
12,COc1ccc(S(=O)(=O)N2CCCC2C(=O)Nc2ccc(C(C)=O)cc2)cc1 (stereo not drawn),91.8
13,O=C(Cc1ccc2c(c1)OCCO2)Nc1cccc(S(=O)(=O)N2CCOCC2)c1,135
14,Cc1ccc(S(=O)(=O)N2CCN(S(=O)(=O)N(C)C)CC2)c(C)c1,32.6
15,CC(C)(C)NC(=O)COc1ccc(CNCc2cccnc2)cc1,90.5
16,Cc1ncc([N+](=O)[O-])n1Cc1cccc(F)c1,40.3
17,CC1=C/C(=C(\c2ccc(O)c(C)c2)c2ccccc2S(=O)(=O)O)C=CC1=O,138

row,SMILES,"binding remaining, % of control [%]"
1,O=C(Oc1ccc(C(=S)N2CCOCC2)cc1)c1ccc(F)cc1,63.3
2,O=C(Cc1cccs1)Nc1cc(S(=O)(=O)N2CCCCC2)ccc1Cl,121
3,COc1ccc(N2CC(C(=O)N[C@@H](C)C(=O)NCc3ccccc3OC)CC2=O)cc1 (stereo partly drawn),24.3
4,CCOC(=O)CSc1nc(COc2ccccc2)nc2ccccc12,99.6
5,O=C(NCCc1nc2ccc(Cl)cc2[nH]1)C1CCC(=O)N(Cc2cccc(F)c2)C1 (stereo not drawn),110
6,CCOc1ccc(S(=O)(=O)N2CCC(C(=O)Nc3cc(S(C)(=O)=O)ccc3Cl)CC2)cc1,106
7,Cc1ccccc1CS(=O)(=O)CCC(=O)N1CCN(c2ccc(N3CCOCC3)nn2)CC1,40.8
8,Cc1cccc(OCC(=O)Nc2ccccc2C(=O)N2CCOCC2)c1,161
9,COc1ccc(-c2cc(CNS(=O)(=O)c3ccc(NC(C)=O)cc3)on2)cc1,101
10,CCCc1nnc(NC(=O)c2ccc(S(=O)(=O)N(C)c3ccccc3OC)cc2)s1,142
11,CSc1cccc(NC(=O)CCCn2c(=O)c3cccn3c3cccnc32)c1,87.5
12,COc1ccc(/C=C2\SC(N3CCc4ccccc4C3)=NC2=O)cc1OC,18.6
13,Cc1ccc2oc(=O)c(/C=C(\O)c3sc(C)nc3C)nc2c1,119
14,Cc1ccc2c(Cl)cc(Cl)c(OCC(=O)OCC(=O)Nc3ccc(C#N)cc3)c2n1,141
15,O=C(NC(=S)Nc1nc(-c2ccccc2)cs1)c1cccs1,173
16,COc1ccc(OC)c(NC(=O)CCN2CCCCC2)c1,220
